Assay [1] is described as follows: qHTS Screen of the MIPE 4.0 Collection Against Ewings Sarcoma (TC71) (AID 1259253). Note: nearly all actives have a fitted effect of over 40% in size. Note: potency is the fitted concentration of half-maximal effect. The essentials:
(§1)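 Compound titrations go onto adherent log-phase cells 4 h after seeding, incubate 48 h at 37C, then CellTiter-Glo luminescence reports viability relative to DMSO and cell-free controls.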

Assay [2] in a line: qHTS Screen of the MIPE 4.0 Collection Against Ewings Sarcoma (EW8) (AID 1259255). Note: nearly all actives have a fitted effect of over 35% in size. Note: potency is the fitted concentration of half-maximal effect. Summed up: as §1
The nature of assay [3]: qHTS Screen of the MIPE 4.0 Collection Against Ewings Sarcoma (TC32) (AID 1259256). Note: nearly all actives have a fitted effect of over 45% in size. Note: potency is the fitted concentration of half-maximal effect. The essentials:
as §1

A short description of assay [4]: qHTS assay to identify small molecule inhibitors of chordoma cells - UCH-2 (AID 1259356). Note: series mostly up to about 46 µM.
A short description of assay [5]: Identifying Small Molecule Inhibitors of Pancreatic Cancer Stem Cells (A2780, Spheroid) (AID 1259357).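 Note: spheroids pre-formed over 14 days in stem cell medium on hydrogel; potency is the fitted concentration of half-maximal effect; compound exposure lasted 48 h before the ATP luminescence read.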 The conditions noted are these: Potency: A2780 spheroid viability. The essentials:
(§2)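 Viability is scored by CellTiter-Glo luminescence 48 h after dosing, expressed as percent activity against vehicle and no-cell references. Spheroid formats rely on cells cultured 14 days in stem cell media beforehand.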

A short description of assay [6]: Identifying Small Molecule Inhibitors of Pancreatic Cancer Stem Cells (SN12C, Adherent) (AID 1259358).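 Note: cell survival measured after 48 h of compound exposure.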 Note: potency is the fitted concentration of half-maximal effect. The essentials:
as §2

The nature of assay [7]: Identifying Small Molecule Inhibitors of Pancreatic Cancer Stem Cells (SN12C, Spheroid) (AID 1259360). Note: potency is the fitted concentration of half-maximal effect. The conditions noted are these: Potency: SN12C spheroid viability. Summed up: as §2
Assay [8] is described as follows: Identifying Small Molecule Inhibitors of Pancreatic Cancer Stem Cells (A278, Adherent) (AID 1259361).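 Note: viability read after 48 h compound exposure; nearly all actives have a fitted effect of over 35% in size.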 Summed up:
as §2

The nature of assay [9]: P-glycoprotein substrates identified in KB-3-1 adenocarcinoma cell line, qHTS therapeutic library screen (AID 1346986). Note: nearly all actives have a fitted effect of over 60% in size. Summed up:
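72 h cell-killing screen, 500 cells/well, CellTiter-Glo luminescence. Paired lines KB-3-1/KB-8-5-11; P-gp dependence checked by tariquidar co-treatment and HEK-293 MDR-19 versus empty-vector cells.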

Assay [10] is described as follows: Identifying Small Molecule Inhibitors of Pancreatic Cancer Stem Cells (Panc1, Spheroid) (AID 1259359).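 Note: potency is the fitted concentration of half-maximal effect; compound exposure lasted 48 h before reading.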 Summed up:
as §2

Molecules are shown by their SMILES. Inconclusive results are not listed. Active and inactive are the calls of the source. Calls come from the whole dose curve; as a rule, active = well fitted curve in the direction sought with a large enough effect; inconclusive = small, poorly fitted or top-dose-only effect, or another doubt; inactive = no such curve, though single readings can be large; an effect the other way counts as inactive or inconclusive.

Take `CN[C@@H]1[C@@H](O)[C@@H](O[C@@H]2[C@@H](O)[C@H](O[C@H]3O[C@H](CN)[C@@H](O)[C@H](O)[C@@H]3O)[C@@H](N)C[C@@H]2NC(=O)[C@@H](O)CN)OC[C@]1(C)O`: the Potency entry in assay [1], in assay [2] and in [3] was “inactive” each time.
Turning to `CCNC(=O)CCCC=CC[C@@H]1[C@H](C=CC(O)CCc2ccccc2)[C@@H](O)C[C@@H]1O` (stereo partly specified), the Potency result in assay [1] and in assay [3] was “inactive” throughout. In addition, in [2], the Potency is 23.5 µM (active).
Take `COc1ccnc(CS(=O)c2nc3ccc(OC(F)F)cc3[nH]2)c1OC` (stereo unspecified): the Potency result in assay [1], in assay [2] and in assay [3] was “inactive” in each case. The call in assay [4] was inactive.
Turning to `COc1ccc2nc3cc(Cl)ccc3c(Nc3cc(CN4CCCC4)c(O)c(CN4CCCC4)c3)c2n1`, the Potency was 14.8 µM (active) in [1], 26.4 µM (active) in assay [2] and 16.6 µM (active) in [3].
Taken in the same sequence, the figures for `O=C(C=Cc1ccc(O)cc1)c1ccc(O)cc1O` were 14.8 µM (active), 20.9 µM (active) and 16.6 µM (active).
As for `CN1[C@H]2CC[C@H]1CC(OC(=O)c1c[nH]c3ccccc13)C2` (stereo partly specified), the Potency in assay [1] was 18.7 µM (active); in assay [2], 4.18 µM (active); in assay [3] it was 3.32 µM (active).
As to `C[C@@H](O[C@H]1OCCN(Cc2n[nH]c(=O)[nH]2)[C@@H]1c1ccc(F)cc1)c1cc(C(F)(F)F)cc(C(F)(F)F)c1`, the Potency is 20.9 µM (active) in [1]; 26.4 µM (active) in assay [2]; 16.6 µM (active) in assay [3]; 18.7 µM (active) in assay [5]; 18.7 µM (active) in [6]; 20.9 µM (active) in [7]. For the same compound, the IC50 (viability decrease) in [8] is 16.6 µM (active).
Consider `C[C@]12CCC3=C4CCC(=O)C=C4CC[C@@H]3[C@H]1CC[C@@]2(O)CC#N`, for which the Potency entry in assay [1], in assay [2] and in assay [3] was “inactive” each time.
Regarding `CCN(CCO)CCCOc1ccc2c(Nc3cc(CC(=O)Nc4cccc(F)c4)[nH]n3)ncnc2c1`, the Potency is 0.166 µM (active) in assay [1], 0.0833 µM (active) in [2] and 0.059 µM (active) in assay [3].
Taken in the same sequence, the figures for `N[C@@H](CC(=O)N1CCn2c(nnc2C(F)(F)F)C1)Cc1cc(F)c(F)cc1F` were 16.6 µM (active), 18.7 µM (active) and 23.5 µM (active).
On the same counts, the results for `CC[C@H](CC#N)OC(=O)N[C@@H](C)c1cccc(NC(=O)Nc2ccc(-c3cnco3)c(OC)c2)c1` are 0.469 µM (active), 0.469 µM (active) and 0.469 µM (active).
On the same counts, the results for `C=CCc1cccc(C=NNC(=O)CN2CCN(Cc3ccccc3)CC2)c1O` are 4.69 µM (active), 10.5 µM (active) and 7.43 µM (active).
Take `CC1(C)CC(=O)c2c(C(F)(F)F)nn(-c3ccc(C(N)=O)c(NC4CCC(O)CC4)c3)c2C1` (stereo unspecified): the Potency in [1] is 0.0935 µM (active); in [2], 0.148 µM (active); in [3], 0.0833 µM (active).
Taken in the same sequence, the figures for `O=c1[nH]c(=O)n([C@H]2C[C@@H](O)[C@@H](CO)O2)cc1C(F)(F)F` were 1.87 µM (active), 3.32 µM (active) and 1.32 µM (active).
Taken in the same sequence, the figures for `COC(=O)N1CCN(Cc2cccc(NC(=O)Nc3ccc(C)nc3)c2F)CC1` were 8.33 µM (active), “inactive” and “inactive”.
On the same counts, the results for `COc1cc([C@@H]2c3cc4c(cc3[C@@H](O[C@@H]3O[C@@H]5CO[C@@H](C)O[C@@H]5[C@H](O)[C@@H]3O)[C@H]3COC(=O)[C@H]23)OCO4)cc(OC)c1O` are 0.59 µM (active), 0.148 µM (active) and “inactive”.
Turning to `O=C(c1ccc(C=Cc2n[nH]c3ccccc23)cc1)N1CCNCC1`, the Potency in [1] was 1.66 µM (active); in [2], 0.662 µM (active); in assay [3] it was 0.743 µM (active).
For `NC(=O)c1ncn([C@@H]2O[C@H](CO)[C@@H](O)[C@@H]2O)n1`, the Potency result in assay [1], in assay [2] and in assay [3] was “inactive” throughout.
`NC(=O)c1ccc(N(C(N)=O)c2c(F)cccc2F)nc1-c1ccc(F)cc1F`: the Potency entry in assay [1], in assay [2], in assay [3], in assay [6], in [7] and in assay [9] was “inactive” throughout. Further, in assay [8], the IC50 (viability decrease) result is “inactive”.
Consider `CC(C)c1c(C(=O)Nc2ccccc2)c(-c2ccccc2)c(-c2ccc(F)cc2)n1CC[C@H](O)C[C@@H](O)CC(=O)O`, for which the Potency in assay [1] is 14.8 µM (active); in assay [2], 23.5 µM (active); in assay [3], 3.72 µM (active).
On to `C[C@@H]1C[C@H]2[C@@H]3CCC4=CC(=O)C=C[C@]4(C)[C@@]3(F)[C@@H](O)C[C@]2(C)[C@@]1(O)C(=O)CO`, for which the Potency entry in assay [1], in assay [2] and in assay [3] was “inactive” in each case.
`OC(c1cc(C(F)(F)F)nc2c(C(F)(F)F)cccc12)C1CCCCN1` (stereo unspecified): the Potency was 20.9 µM (active) in assay [1], 20.9 µM (active) in [2] and 26.4 µM (active) in assay [3].
For the compound `CN(C)CCN(C)C(=O)c1ccc(NC(=O)Nc2ccc(-c3nc(N4CCOCC4)c4ccn(CC(F)(F)F)c4n3)cc2)cc1`, the Potency in [1] is 0.0743 µM (active); in [2], 0.0209 µM (active); in assay [5], 0.418 µM (active); in assay [10], 6.62 µM (active); in [7], 0.264 µM (active). In addition, in assay [8], the IC50 (viability decrease) was 0.0418 µM (active).

These data come from PubChem BioAssay (NCATS).
